Hits are enriched below; roughly 1.5% of the tested compounds scored in any of these assays.
TcdB GH inh: TcdB glycohydrolase inhibition; P18177; TcdB glycohydrolase enzymatic assay, plate reader; inhibition, % at 9.99 µM; actives 0.24% (n = 350,000); in the data active = inhibition above about 10%
SSB-PriA inh: inhibitors of Klebsiella pneumoniae PriA binding to SSB C-terminal tail; AID 1272365; actives 0.6% (n = 430,000); AlphaScreen SSBct-PriA binding, biotinylated peptide; inhibition, % at 33 µM; in the data active = inhibition mostly above about 37%, no sharp cut-off; inactive = mostly below about 20%;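 note: plate controls were negative control peptide for no effect and reference peptide for full effect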
CCHFV vOTU inh: CCHFV vOTU protease inhibition; Pep-AMC fluorescence; inhibition, % at 11.5 µM; actives 0.55% (n = 370,000); AID 651958; in the data active = inhibition above about 30%; note: 0% = vehicle wells with enzyme and 100% = no enzyme wells
PrPC TRFRET: inhibitors of human cell surface prion protein PrPC. inhibition, % at 13.8 µM. actives 0.43% (n = 370,000). AID 720596. TR-FRET read-out. P04156; in the data active = inhibition above about 24%; note: 0% = median of the test wells and 100% = reference compound wells
Vc quorum ag-1: induces V. cholerae light production without autoinducers; AID 588436; activation, % at 18.7 µM; actives 0.16% (n = 350,000); V. cholerae BH1578 lux reporter, luminescence, 6 h; in the data active = activation mostly above about 9.7%, no sharp cut-off
VHR inh abs: inhibitors of human VHR1 phosphatase (DUSP3) | P51452 | recombinant VHR phosphatase, pNPP absorbance | inhibition, % at 13.3 µM | actives 0.52% (n = 290,000) | AID 1654; in the data active = inhibition above about 50%
Vc quorum ag-2: inducers of V. cholerae quorum light production without autoinducers. activation, % at 50 µM. 620 tested, under 10 active. shares compounds with Vc quorum ag-1. V. cholerae BH1578 lux reporter, luminescence, 6 h; call rule not given here
* marks the source's active call; other numbers are inactive results; i = inactive; . = no result given; ! = a repeat was not active.

SMILES	TcdB GH inh	SSB-PriA inh	CCHFV vOTU inh	PrPC TRFRET	Vc quorum ag-1	VHR inh abs	Vc quorum ag-2
COc1ccc2[nH]c(=O)c(CN(C(=O)c3cccnc3)c3ccc(C)cc3)cc2c1	.	-9.6	-1.5	6.0	18.4	15.4	0.1
CCNC(=O)CCSc1nnc(-c2ccco2)o1	6.1	-10.1	8.0	-5.6	835.0*	-0.8	i
CN(CC(=O)Nc1ccccc1Cl)C(=O)c1cccc(-n2cccc2)c1	0.2	2.3	-2.2	-4.0	14.3	.	0.0
O=C(NCCc1ccc(F)cc1)C1CN(S(=O)(=O)C2CC2)C1	.	-12.0	.	.	.	.	.
CCCN1CCCc2cc(CCNC(=O)C(=O)NCc3ccccc3Cl)ccc21	.	-19.0	.	.	.	.	.
Cc1csc(C(=O)NCc2cc(-c3cccs3)n(C)n2)c1	.	-19.0	.	.	.	.	.
CC(C)(C)Cc1nc(-c2ccccn2)no1	.	-4.2	-0.4	-1.1	14.3	-0.2	0.3
CC(C)c1ccc(OCC(=O)NC2CCCC(O)C2)cc1 (centres undefined)	.	-12.0	.	.	.	.	.
CC(=O)c1cccc(NC(=O)CSc2nc(=O)n(CCN3CCOCC3)c3c2CCCC3)c1	0.7	-7.0	1.4	-3.7	12.5	.	0.5
N#CC(C#N)=C(/C=C/c1ccccc1)C1CC1	.	-5.0	.	.	.	.	.
O=C(CSc1nc(=O)n(CCCO)c2c1CCC2)N1CCc2ccccc21	.	-4.0	.	.	.	.	.
Cc1cc(CNS(=O)(=O)c2c(C)c(C)cc(C)c2C)c(C)o1	.	9.0	.	.	.	.	.
COc1ccc(-c2cnc(SCC(N)=O)n2-c2cccc(C(F)(F)F)c2)cc1	.	18.0	.	.	.	.	.
Cc1[nH]c2ccc3c(ncn3CCC#N)c2c1C	.	-4.7	-5.3	0.0	14.3	1.8	0.8
O=[N+]([O-])c1ccccc1S(=O)(=O)NCC(c1cccc2ccccc12)N1CCOCC1 (centres undefined)	.	37.0*	.	.	.	.	.
O=C(C[C@H]1C/C=C/CC[C@@H](Cc2ccc(F)cc2)C(=O)OC[C@H]2CCCN2C1=O)N[C@H](CO)Cc1ccccc1	.	-6.0	.	.	.	.	.
Cc1nc(S(=O)(=O)NCc2nc(-c3cccn3C)no2)cn1C	.	-7.0	.	.	.	.	.
O=C(Nc1cccc(-c2ccc(N3CCOCC3)nn2)c1)c1ccc([N+](=O)[O-])cc1	0.9	-6.5	-8.3	-47.0	14.3	.	0.1
Nc1nc(-c2ccc(-c3ccccc3)cc2)cs1	2.5	13.9	-1.5	4.1	1.3	-4.4	.
Cc1cc(C(F)(F)F)c2c(N)c(C(=O)NC3CC3)sc2n1	1.0	0.6	4.3	-15.9	12.5	10.5	1.0
O=C(Nc1ccccc1C(F)(F)F)c1cc([N+](=O)[O-])cc([N+](=O)[O-])c1	.	7.0	.	.	.	.	.
COc1ccc(NC(=O)CSc2n[nH]c(-c3ccccc3)n2)cc1	.	30.8	.	.	.	.	.
O=C(Nc1ccc(Cl)c(Cl)c1)Nc1ccccc1C(=O)O	.	-24.4	-2.3	-0.4	13.3	0.8	0.1
O=C(CCCn1nc(-c2ccco2)ccc1=O)NCc1cccs1	.	-7.0	.	.	.	.	.
S=c1[nH]nc(-c2ccccn2)n1N=Cc1cccs1	.	57.6*	.	.	.	.	.
SMILES	TcdB GH inh	SSB-PriA inh	CCHFV vOTU inh	PrPC TRFRET	Vc quorum ag-1	VHR inh abs	Vc quorum ag-2
CCS(=O)(=O)NCC1(c2ccsc2)CCCC1	.	-7.0	.	.	.	.	.
CCCCn1nnnc1NCc1ccc(N2CCCC2)cc1	.	6.5	7.1	-7.2	828.8*	11.9	3.1
COc1ccc(-c2cc(CCCC(=O)NCCc3cc(OC)ccc3OC)no2)cc1	.	4.7	-6.0	-1.7	12.5	9.6	8.3
Cc1nc(C)n2c(=O)n(CC(=O)NCc3ccc(F)cc3)nc2c1C	.	-10.0	.	.	.	.	.
Cc1cc(OC2CCN(C(=O)c3cc(-c4ccc(F)cc4)c[nH]3)CC2)cc(=O)o1	.	2.0	.	.	.	.	.
CC1CCc2c(sc(Nc3nc4c(F)cccc4s3)c2C(N)=O)C1 (centres undefined)	.	51.0*!	7.6	5.6	-0.4	7.4	.
COc1ccc(Cl)cc1NC(=O)C[C@H]1CCCCN1S(=O)(=O)c1ccc(C)cc1	.	-20.0	.	.	.	.	.
CCn1nnc2c(N3CC(C(=O)Nc4ccccc4SC)C3)ncnc21	.	-9.0	.	.	.	.	.
O=C(O)c1cccc(-c2ccn[nH]2)c1	.	-6.0	.	.	.	.	.
COC(=O)c1cc(COC(=O)c2ccc(OC)c(S(=O)(=O)N3CCCC3)c2)oc1C	.	-14.6	6.2	-3.2	12.5	15.9	-0.1
Cc1cccc(NC(=S)Nc2cccc3ccccc23)c1	0.3	32.8	-2.9	2.5	i	18.7	.
